The record followed here is article PMC7862700, “An all-to-all approach to the identification of sequence-specific readers for epigenetic DNA modifications on cytosine”.

Holding throughout (assay): DAPPL (digital affinity profiling via proximity ligation, sequencing); 10 mM Tris-HCl pH 7.5, 50 mM NaCl, 1 mM DTT, 4% glycerol, room temperature, 30 min; GST-TFs on glutathione beads, 16-mer random dsDNA library, 0.1% formaldehyde crosslink after washing; high values mean tight binding
In one assay the target is T1, FEV (Homo sapiens, UniProt Q99581 1-238).
T1 sequence: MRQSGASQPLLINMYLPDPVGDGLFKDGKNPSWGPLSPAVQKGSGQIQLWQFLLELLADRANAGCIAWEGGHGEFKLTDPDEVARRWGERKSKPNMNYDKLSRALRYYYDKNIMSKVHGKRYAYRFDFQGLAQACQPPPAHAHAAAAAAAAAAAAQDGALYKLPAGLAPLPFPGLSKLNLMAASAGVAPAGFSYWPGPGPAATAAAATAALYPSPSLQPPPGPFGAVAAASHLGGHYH
To be noted: protein: recombinant; tags: N-terminal GST; dsDNA, one strand shown. Put shortly: (§1)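 Beads coated with glutathione captured GST-fused human transcription factors that had been expressed in yeast, and the factors were then given DNA barcodes and pooled with a tag-only sample. The pools were incubated with 200 nmole of a random double-stranded 16-mer DNA library in Tris/NaCl/DTT/glycerol buffer for 30 min at room temperature, washed, crosslinked with 0.1% formaldehyde and proximity-ligated with BsaI/T4 ligase at 37 °C for 1 h. PCR amplification and Illumina NextSeq500 sequencing came last. Binding signal is each hexamer's read frequency for a factor divided by its frequency for the tag-only sample.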

Another assay concerns the target ETV5 (Homo sapiens, UniProt P41161 1-510). To be noted: protein: recombinant; tags: N-terminal GST; dsDNA, one strand shown. The method in brief: as §1
For another assay, the target named is HSF1 (Homo sapiens, UniProt Q00613 1-529). To be noted: protein: recombinant; tags: N-terminal GST; chain copies: 3; dsDNA, one strand shown. Put shortly:
as §1

The next assay concerns the target T2, SPIC (Homo sapiens, UniProt Q8N5J4 1-248).
T2 sequence: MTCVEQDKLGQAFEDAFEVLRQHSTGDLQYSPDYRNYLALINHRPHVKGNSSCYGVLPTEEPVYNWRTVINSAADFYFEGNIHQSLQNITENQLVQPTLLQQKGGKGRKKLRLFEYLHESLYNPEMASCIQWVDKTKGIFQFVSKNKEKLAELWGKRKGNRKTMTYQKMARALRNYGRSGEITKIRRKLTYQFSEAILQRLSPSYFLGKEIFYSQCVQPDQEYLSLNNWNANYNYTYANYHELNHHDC
The conditions noted are these: protein: recombinant; tags: N-terminal GST; dsDNA, one strand shown. The method in brief: as §1

The next assay deals with ELF4 (Homo sapiens, UniProt Q99607 1-663). The conditions noted are these: protein: recombinant; tags: N-terminal GST; dsDNA, one strand shown. The method in brief: as §1
Sequence of ELF4 (Q99607 whole entry): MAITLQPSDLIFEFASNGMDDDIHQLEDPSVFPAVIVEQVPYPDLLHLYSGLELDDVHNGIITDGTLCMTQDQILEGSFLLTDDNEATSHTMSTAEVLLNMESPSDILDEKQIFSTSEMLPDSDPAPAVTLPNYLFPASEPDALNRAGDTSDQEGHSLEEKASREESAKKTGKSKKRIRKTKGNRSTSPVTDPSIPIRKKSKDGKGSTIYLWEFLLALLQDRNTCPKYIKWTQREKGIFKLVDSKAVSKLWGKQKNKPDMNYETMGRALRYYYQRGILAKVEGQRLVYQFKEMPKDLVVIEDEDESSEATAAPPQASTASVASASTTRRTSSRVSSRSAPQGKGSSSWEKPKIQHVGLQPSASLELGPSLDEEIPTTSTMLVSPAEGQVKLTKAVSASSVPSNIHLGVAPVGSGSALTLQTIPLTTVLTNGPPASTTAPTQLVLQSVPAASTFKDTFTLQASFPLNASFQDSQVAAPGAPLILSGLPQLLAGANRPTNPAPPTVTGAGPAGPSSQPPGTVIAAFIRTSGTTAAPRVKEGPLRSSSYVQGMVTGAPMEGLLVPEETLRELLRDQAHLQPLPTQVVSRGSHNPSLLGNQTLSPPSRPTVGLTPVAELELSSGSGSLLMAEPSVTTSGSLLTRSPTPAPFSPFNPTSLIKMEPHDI
A further assay addresses T3, ELK4 (Homo sapiens, UniProt P28324-2 1-405).
T3 sequence: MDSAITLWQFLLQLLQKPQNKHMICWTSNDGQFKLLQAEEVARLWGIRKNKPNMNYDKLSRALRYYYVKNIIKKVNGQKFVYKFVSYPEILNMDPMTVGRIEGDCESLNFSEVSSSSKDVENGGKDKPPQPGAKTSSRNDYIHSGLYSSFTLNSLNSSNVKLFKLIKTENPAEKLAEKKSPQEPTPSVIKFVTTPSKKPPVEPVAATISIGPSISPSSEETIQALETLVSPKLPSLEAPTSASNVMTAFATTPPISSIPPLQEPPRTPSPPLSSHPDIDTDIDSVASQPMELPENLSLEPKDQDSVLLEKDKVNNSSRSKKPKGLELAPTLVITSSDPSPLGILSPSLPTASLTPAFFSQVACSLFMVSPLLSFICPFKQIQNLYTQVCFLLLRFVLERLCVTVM
To be noted: protein: recombinant; tags: N-terminal GST; dsDNA, one strand shown. Put shortly: as §1

A further assay concerns the target T4, ETV2 (Homo sapiens, UniProt O00321 1-342).
T4 sequence: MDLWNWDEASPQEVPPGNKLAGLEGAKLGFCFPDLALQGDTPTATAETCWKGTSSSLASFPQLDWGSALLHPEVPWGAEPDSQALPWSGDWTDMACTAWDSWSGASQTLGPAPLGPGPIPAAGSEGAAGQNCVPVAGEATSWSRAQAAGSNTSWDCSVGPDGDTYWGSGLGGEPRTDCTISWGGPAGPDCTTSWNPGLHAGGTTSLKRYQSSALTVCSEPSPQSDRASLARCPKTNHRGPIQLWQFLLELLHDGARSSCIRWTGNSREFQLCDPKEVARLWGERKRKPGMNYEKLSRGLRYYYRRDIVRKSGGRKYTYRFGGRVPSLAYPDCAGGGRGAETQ
The conditions noted are these: protein: recombinant; tags: N-terminal GST; dsDNA, one strand shown. The method in brief:
as §1

A further assay concerns the target T5, ELF3 (Homo sapiens, UniProt P78545 1-371).
T5 sequence: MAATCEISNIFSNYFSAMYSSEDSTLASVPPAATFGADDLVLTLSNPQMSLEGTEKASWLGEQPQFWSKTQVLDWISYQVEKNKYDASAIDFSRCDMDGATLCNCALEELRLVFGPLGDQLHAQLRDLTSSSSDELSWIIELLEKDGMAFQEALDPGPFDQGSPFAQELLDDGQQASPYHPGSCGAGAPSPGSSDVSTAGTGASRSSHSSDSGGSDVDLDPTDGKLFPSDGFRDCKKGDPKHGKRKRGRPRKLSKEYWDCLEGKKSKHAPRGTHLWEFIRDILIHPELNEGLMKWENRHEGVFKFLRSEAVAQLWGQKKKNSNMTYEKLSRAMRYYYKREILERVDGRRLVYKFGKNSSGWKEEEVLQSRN
To be noted: protein: recombinant; tags: N-terminal GST; dsDNA, one strand shown. The method in brief:
as §1

In another assay the target is CRX (Homo sapiens, UniProt O43186 1-299). To be noted: protein: recombinant; tags: N-terminal GST; dsDNA, one strand shown. Put shortly:
as §1

The target of the next assay is ETV1 (Homo sapiens, UniProt P50549 1-477). To be noted: protein: recombinant; tags: N-terminal GST; dsDNA, one strand shown. The method in brief:
as §1

Another assay addresses T6, ERF (Homo sapiens, UniProt P50548 1-548).
T6 sequence: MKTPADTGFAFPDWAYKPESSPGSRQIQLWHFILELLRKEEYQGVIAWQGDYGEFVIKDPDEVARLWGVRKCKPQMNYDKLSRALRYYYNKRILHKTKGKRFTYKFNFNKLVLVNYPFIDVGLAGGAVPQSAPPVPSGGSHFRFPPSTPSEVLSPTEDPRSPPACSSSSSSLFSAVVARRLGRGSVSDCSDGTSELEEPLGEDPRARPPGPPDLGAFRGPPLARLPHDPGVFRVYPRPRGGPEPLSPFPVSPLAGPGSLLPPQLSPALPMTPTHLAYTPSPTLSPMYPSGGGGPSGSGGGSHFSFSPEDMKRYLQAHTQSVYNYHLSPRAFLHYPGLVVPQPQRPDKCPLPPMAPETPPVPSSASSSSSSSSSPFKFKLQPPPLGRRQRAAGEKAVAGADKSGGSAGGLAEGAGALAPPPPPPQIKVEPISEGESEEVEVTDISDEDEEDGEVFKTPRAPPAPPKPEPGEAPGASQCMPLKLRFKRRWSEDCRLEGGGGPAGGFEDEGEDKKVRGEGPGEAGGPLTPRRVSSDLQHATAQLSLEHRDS
The conditions noted are these: protein: recombinant; tags: N-terminal GST; dsDNA, one strand shown. Put shortly:
as §1

For the next assay, the target named is T7, ETV3L (Homo sapiens, UniProt Q6ZN32 1-361).
T7 sequence: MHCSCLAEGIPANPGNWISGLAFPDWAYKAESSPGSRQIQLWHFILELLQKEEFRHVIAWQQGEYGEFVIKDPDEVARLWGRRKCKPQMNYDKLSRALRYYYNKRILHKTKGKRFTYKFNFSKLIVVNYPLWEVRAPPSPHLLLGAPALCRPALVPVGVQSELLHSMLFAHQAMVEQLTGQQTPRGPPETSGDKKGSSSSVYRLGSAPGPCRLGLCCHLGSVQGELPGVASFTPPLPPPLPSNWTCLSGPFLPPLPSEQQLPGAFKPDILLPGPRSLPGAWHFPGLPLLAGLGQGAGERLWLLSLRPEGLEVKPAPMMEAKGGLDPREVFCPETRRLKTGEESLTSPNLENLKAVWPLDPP
To be noted: protein: recombinant; tags: N-terminal GST; dsDNA, one strand shown. The method in brief: as §1

The target in another assay is T8, ETS2 (Homo sapiens, UniProt P15036 1-469).
T8 sequence: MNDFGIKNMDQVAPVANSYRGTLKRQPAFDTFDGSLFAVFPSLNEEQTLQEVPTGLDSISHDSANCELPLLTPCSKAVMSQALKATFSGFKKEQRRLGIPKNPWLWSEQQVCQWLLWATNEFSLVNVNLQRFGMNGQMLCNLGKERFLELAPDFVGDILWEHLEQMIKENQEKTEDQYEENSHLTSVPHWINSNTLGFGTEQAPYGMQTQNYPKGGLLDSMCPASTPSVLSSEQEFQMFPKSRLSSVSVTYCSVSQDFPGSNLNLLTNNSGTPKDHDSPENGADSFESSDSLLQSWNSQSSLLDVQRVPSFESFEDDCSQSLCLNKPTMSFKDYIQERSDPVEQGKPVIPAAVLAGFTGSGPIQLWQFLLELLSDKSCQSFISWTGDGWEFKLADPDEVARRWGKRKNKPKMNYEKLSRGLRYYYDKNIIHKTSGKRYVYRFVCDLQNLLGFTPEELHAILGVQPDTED
To be noted: protein: recombinant; tags: N-terminal GST; dsDNA, one strand shown. Put shortly:
as §1

The next assay concerns the target T9, SPDEF (Homo sapiens, UniProt O95238 1-335).
T9 sequence: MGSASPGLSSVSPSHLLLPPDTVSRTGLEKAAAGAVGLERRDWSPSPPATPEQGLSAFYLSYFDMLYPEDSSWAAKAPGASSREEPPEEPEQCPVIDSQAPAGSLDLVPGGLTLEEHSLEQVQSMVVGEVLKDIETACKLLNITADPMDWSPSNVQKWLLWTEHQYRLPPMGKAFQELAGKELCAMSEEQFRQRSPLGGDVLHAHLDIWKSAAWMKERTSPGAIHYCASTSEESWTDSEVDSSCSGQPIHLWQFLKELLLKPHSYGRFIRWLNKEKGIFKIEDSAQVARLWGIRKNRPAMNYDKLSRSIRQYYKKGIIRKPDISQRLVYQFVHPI
To be noted: protein: recombinant; tags: N-terminal GST; dsDNA, one strand shown. Put shortly:
as §1

The next assay concerns the target T10, ETV7 (Homo sapiens, UniProt Q9Y603 1-341).
T10 sequence: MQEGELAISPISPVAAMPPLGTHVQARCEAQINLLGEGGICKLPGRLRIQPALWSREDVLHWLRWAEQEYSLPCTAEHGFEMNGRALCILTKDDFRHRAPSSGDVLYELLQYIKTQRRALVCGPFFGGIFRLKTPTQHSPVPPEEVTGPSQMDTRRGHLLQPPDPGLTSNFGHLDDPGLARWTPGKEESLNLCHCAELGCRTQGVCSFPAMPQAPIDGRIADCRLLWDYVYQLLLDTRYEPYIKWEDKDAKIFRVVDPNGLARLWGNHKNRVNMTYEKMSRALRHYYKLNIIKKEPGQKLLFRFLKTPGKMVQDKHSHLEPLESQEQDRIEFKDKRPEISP
The conditions noted are these: protein: recombinant; tags: N-terminal GST; dsDNA, one strand shown. The method in brief: as §1

A further assay addresses T11, ELF5 (Homo sapiens, UniProt Q9UKW6-2 1-255).
T11 sequence: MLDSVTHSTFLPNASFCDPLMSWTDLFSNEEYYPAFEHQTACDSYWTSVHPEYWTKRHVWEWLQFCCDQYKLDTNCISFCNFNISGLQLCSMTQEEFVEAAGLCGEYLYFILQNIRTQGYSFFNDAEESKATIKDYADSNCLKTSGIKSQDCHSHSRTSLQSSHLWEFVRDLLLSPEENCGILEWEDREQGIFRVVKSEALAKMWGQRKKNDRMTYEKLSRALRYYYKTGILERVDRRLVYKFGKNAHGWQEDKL
To be noted: protein: recombinant; tags: N-terminal GST; dsDNA, one strand shown. Put shortly: as §1

The target in a further assay is T12, ETV3 (Homo sapiens, UniProt P41162-2 1-143).
T12 sequence: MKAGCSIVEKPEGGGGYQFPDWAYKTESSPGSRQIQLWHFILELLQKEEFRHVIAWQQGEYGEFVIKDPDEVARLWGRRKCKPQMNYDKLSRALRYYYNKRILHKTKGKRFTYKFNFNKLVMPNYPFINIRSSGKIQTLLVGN
To be noted: protein: recombinant; tags: N-terminal GST; dsDNA, one strand shown. Put shortly: as §1

The target in a further assay is ETV6 (Homo sapiens, UniProt P41212 1-452). To be noted: protein: recombinant; tags: N-terminal GST; dsDNA, one strand shown. The method in brief: as §1
Sequence of ETV6 (P41212 whole entry): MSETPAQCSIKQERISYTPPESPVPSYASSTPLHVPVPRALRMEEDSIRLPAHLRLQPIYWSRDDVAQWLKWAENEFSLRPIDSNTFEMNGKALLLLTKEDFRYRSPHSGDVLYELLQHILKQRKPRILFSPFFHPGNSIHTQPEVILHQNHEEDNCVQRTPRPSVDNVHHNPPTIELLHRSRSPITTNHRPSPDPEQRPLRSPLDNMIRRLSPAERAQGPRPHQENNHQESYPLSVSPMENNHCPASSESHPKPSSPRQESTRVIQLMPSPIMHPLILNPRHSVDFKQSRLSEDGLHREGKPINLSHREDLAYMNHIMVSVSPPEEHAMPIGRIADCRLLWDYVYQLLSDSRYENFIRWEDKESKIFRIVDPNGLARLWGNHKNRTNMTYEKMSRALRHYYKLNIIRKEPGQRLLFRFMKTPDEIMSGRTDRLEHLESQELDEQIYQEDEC

Sequence of CRX (O43186 whole entry): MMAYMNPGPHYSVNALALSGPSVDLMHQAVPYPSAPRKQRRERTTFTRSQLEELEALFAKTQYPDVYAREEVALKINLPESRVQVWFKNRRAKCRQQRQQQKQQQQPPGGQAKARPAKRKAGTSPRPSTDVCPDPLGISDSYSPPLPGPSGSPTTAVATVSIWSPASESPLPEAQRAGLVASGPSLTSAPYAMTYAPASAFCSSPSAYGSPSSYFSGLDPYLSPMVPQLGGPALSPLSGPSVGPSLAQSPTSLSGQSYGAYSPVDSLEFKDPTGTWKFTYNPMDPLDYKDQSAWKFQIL
Sequence of ETV1 (P50549 whole entry): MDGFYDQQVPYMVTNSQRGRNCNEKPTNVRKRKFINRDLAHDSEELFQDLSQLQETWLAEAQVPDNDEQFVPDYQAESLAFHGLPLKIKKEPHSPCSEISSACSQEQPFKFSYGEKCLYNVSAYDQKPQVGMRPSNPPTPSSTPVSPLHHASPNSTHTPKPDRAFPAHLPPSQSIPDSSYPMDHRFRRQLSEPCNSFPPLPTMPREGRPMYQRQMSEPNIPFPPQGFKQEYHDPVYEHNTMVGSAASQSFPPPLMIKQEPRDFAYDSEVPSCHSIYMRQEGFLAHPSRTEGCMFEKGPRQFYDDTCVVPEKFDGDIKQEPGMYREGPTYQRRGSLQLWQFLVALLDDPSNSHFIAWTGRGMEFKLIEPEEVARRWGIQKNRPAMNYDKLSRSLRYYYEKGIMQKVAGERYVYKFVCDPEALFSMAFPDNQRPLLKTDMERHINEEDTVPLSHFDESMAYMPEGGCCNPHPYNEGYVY
Sequence of ETV5 (P41161 whole entry): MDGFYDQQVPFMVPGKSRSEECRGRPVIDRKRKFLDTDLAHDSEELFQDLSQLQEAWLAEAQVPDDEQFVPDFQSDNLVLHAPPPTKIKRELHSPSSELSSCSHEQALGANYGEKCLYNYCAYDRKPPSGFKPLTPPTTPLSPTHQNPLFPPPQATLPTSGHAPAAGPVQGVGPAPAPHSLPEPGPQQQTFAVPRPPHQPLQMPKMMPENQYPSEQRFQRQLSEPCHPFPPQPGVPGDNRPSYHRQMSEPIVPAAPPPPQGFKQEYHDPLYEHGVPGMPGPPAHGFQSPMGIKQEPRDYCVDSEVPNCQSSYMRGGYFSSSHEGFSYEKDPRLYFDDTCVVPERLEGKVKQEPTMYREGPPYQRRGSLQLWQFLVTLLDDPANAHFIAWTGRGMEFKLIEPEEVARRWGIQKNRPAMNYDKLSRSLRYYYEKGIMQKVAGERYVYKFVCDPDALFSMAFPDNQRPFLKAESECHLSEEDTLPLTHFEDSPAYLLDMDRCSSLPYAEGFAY
Sequence of HSF1 (Q00613 whole entry): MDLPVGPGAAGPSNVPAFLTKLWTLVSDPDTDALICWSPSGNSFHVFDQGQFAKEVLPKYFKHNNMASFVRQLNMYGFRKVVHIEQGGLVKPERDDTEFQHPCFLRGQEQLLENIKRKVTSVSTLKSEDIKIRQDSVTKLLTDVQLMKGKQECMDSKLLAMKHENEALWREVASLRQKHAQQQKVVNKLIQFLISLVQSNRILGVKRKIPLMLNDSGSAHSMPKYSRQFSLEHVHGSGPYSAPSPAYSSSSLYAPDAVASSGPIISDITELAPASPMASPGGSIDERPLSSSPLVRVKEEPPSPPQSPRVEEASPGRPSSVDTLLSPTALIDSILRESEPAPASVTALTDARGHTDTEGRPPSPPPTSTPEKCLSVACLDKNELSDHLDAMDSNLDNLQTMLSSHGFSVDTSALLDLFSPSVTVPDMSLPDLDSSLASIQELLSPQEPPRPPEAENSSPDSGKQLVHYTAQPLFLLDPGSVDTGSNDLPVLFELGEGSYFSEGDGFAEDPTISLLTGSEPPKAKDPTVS

For CCCCCT, the binding signal in the assay with FEV was 1.18 fold enrichment (6-mer frequency, TF over GST control); with ETV5, 1.29 fold enrichment (6-mer frequency, TF over GST control); in the assay with HSF1, 1.02 fold enrichment (6-mer frequency, TF over GST control); in the assay with SPIC it was 1.31 fold enrichment (6-mer frequency, TF over GST control); with ELF4, 1.35 fold enrichment (6-mer frequency, TF over GST control); with ELK4 it was 1.58 fold enrichment (6-mer frequency, TF over GST control). Moreover, the binding signal in the assay with ETV2 is 1.17 fold enrichment (6-mer frequency, TF over GST control); in the assay with ELF3, 1.39 fold enrichment (6-mer frequency, TF over GST control); with CRX, 1.07 fold enrichment (6-mer frequency, TF over GST control); in the assay with ETV1, 1.2 fold enrichment (6-mer frequency, TF over GST control); in the assay with ERF, 1.38 fold enrichment (6-mer frequency, TF over GST control); with ETV3L, 1.23 fold enrichment (6-mer frequency, TF over GST control). Besides, the binding signal was 1.14 fold enrichment (6-mer frequency, TF over GST control) with ETS2; 1.05 fold enrichment (6-mer frequency, TF over GST control) with SPDEF; 1.17 fold enrichment (6-mer frequency, TF over GST control) in the assay with ETV7; 1.37 fold enrichment (6-mer frequency, TF over GST control) in the assay with ELF5; 1.27 fold enrichment (6-mer frequency, TF over GST control) with ETV3; 1.15 fold enrichment (6-mer frequency, TF over GST control) in the assay with ETV6.
